Measured values: PubChem BioAssay AID1159580 (chemical genetic matrix, 2015)
Values joined by “and” are separate entries in the source; they are usually repeats but may differ in a detail not shown here. Identical values can stand only once. About 2,000 (36%) of roughly 5,500 compounds were called active. Not shown: some 18% with an inconclusive outcome. No stated cut-off is given here; in the data, active means normalized growth mostly below about 0.91 (no sharp cut-off); inconclusive means no clear call, values can overlap the other calls; inactive means mostly above about 0.92. The list shows a part of the results.

Experiment: chemical genetic growth profiling, strain panel (AID 1159580);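 further: tested at 20 µM; growth read once vehicle control cultures reached saturation at 30 °C; 1 = growth at the plate median or of vehicle wells; lower values mean less growth of the strain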
Conditions: S. cerevisiae deletion strains, growth OD

Measured: normalized growth

C[C@@H]1O[C@@H](O[C@H]2C[C@@H](O)[C@]3(CO)C4C(CC[C@]3(O)C2)[C@@]2(O)CC[C@H](C3=CC(=O)OC3)[C@@]2(C)C[C@H]4O)[C@H](O)[C@H](O)[C@H]1O (some centres not stated)
inactive: locus YAL021C, strain ccr4, hits give low values 1.01 | locus YAL026C, strain drs2, hits give low values 1.02 | locus YAL030W, strain snc1, hits give low values 1.03 | locus YBL061C, strain skt5, hits give low values 1.02 | locus YBR009C, strain hhf1, hits give low values 1.04 | locus YBR021W, strain FUR4, hits give low values 1.05 | locus YBR023C, strain chs3, hits give low values 1.03 | locus YBR171W, strain sec66, hits give low values 1.04 | locus YBR229C, strain ROT2, hits give low values 1.02 | locus YBR231C, strain swc5, hits give low values 1.01 | locus YBR279W, strain paf1, hits give low values 1.02 | locus YCL011C, strain gbp2, hits give low values 1.02 | locus YCL016C, strain dcc1, hits give low values 1.04 | locus YCL029C, strain bik1, hits give low values 0.99 | locus YCL061C, strain MRC1, hits give low values 1.01 | locus YCL069W, strain vba3, hits give low values 1.03 | locus YCR088W, strain abp1, hits give low values 1.02 | locus YDL005C, strain med2, hits give low values 1.02 | locus YDL035C, strain GPR1, hits give low values 1.05 | locus YDL040C, strain nat1, hits give low values 1.02 | locus YDL074C, strain BRE1, hits give low values 1.04 | locus YDL101C, strain DUN1, hits give low values 1.02 | locus YDL185W, strain tfp1, hits give low values 1 | locus YDL192W, strain arf1, hits give low values 0.994 | locus YDR001C, strain nth1, hits give low values 1.02 | locus YDR069C, strain doa4, hits give low values 0.997 | locus YDR101C, strain arx1, hits give low values 0.994 | locus YDR137W, strain rgp1, hits give low values 1.02 | locus YDR159W, strain sac3, hits give low values 1 | locus YDR162C, strain NBP2, hits give low values 1.03 | locus YDR195W, strain ref2 1.01 | locus YDR297W, strain sur2, hits give low values 1.02 | locus YDR318W, strain mcm21, hits give low values 0.998 | locus YDR334W, strain swr1, hits give low values 1.03 | locus YDR335W, strain msn5, hits give low values 1.03 | locus YDR388W, hits give low values 0.992 | locus YDR392W, strain spt3, hits give low values 0.981 | locus YDR502C, strain sam2, hits give low values 0.989 | locus YEL003W, strain gim4, hits give low values 1.03 | locus YEL037C, strain rad23, hits give low values 1.03 | locus YEL061C, strain CIN8 (second series), hits give low values 1.03 | locus YEL061C, strain CIN8, hits give low values 1.02 | locus YER015W, strain faa2, hits give low values 1.02 | locus YER016W, strain bim1, hits give low values 1.01 | locus YER110C, hits give low values 0.985 | locus YER111C, strain swi4, hits give low values 1.02 | locus YER155C, strain BEM2 (second series), hits give low values 1.01 | locus YER155C, strain BEM2, hits give low values 1.01 | locus YER167W, strain BCK2, hits give low values 1.03 | locus YFR010W, strain ubp6, hits give low values 1.03 | locus YGL078C, strain dbp3, hits give low values 0.992 | locus YGL086W, strain mad1, hits give low values 0.996 | locus YGL167C, strain pmr1, hits give low values 1.03 | locus YGL173C, strain kem1, hits give low values 1.02 | locus YGL227W, strain vid30, hits give low values 1.03 | locus YGL240W, strain doc1, hits give low values 0.997 | locus YGL248W, strain PDE1, hits give low values 1.02 | locus YGL253W, strain hxk2, hits give low values 1.01 | locus YGR135W, strain pre9, hits give low values 1.01 | locus YGR252W, strain gcn5, hits give low values 0.98 | locus YHR013C, strain ard1, hits give low values 1.04 | locus YHR027C, strain rpn1, hits give low values 1.02 | locus YHR030C, strain SLT2, hits give low values 1.02 | locus YHR079C, strain IRE1 (second series), hits give low values 0.987 | locus YHR079C, strain IRE1, hits give low values 1.02 | locus YHR094C, strain hxt1, hits give low values 0.983 | locus YHR129C, strain ARP1, hits give low values 1.02 | locus YHR142W, strain chs7, hits give low values 1.04 | locus YHR200W, strain rpn10, hits give low values 0.999 | locus YIL066C, strain RNR3, hits give low values 1.05 | locus YIL073C, strain SPO22, hits give low values 0.981 | locus YIL125W, strain kgd1, hits give low values 0.994 | locus YIR030C, strain dcg1, hits give low values 0.991 | locus YJL092W, strain hpr5, hits give low values 1.02 | locus YJL095W, strain BCK1 (second series), hits give low values 1.05 | locus YJL095W, strain BCK1, hits give low values 1.03 and 1.01 | locus YJL115W, strain asf1, hits give low values 1.03 | locus YJL129C, strain trk1, hits give low values 1.04 | locus YJL134W, strain LCB3, hits give low values 1.01 | locus YJL154C, strain vps35, hits give low values 1.02 | locus YJL164C, strain tpk1, hits give low values 1.02 | locus YJL166W, strain qcr8, hits give low values 1.01 | locus YJL168C, strain set2, hits give low values 0.987 | locus YJL187C, strain SWE1 (second series), hits give low values 1.03 | locus YJL187C, strain SWE1, hits give low values 1.02 | locus YJR043C, strain POL32, hits give low values 1.05 | locus YJR066W, strain TOR1, hits give low values 0.989
